Measured values as given in the supplement of paper PMC10849652.
Targets with a hit are over-represented here; the source holds about 7,900 in all. About 0.6% of all pairs of compound and target were hits. A number with no mark means an inactive call.

What was measured:
Assay in all cases: log2 fold change, soluble protein after heating vs DMSO (PISA); higher = thermal stabilisation; K562 cells, 10 uM, 30 min; active = over 0.2 and 3.5 SD of the protein, either way, in both replicates (recomputed)
[1] = compound: CS(=O)(=O)c1ccc(-c2cnc(N)c(C(=O)Nc3ccccc3)n2)cc1
In short: (§1)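 K562 cells at 2×10^6 cells/mL were treated for 30 min with 10 μM compound, and aliquots were heated for 3 min over 48°C-58°C before pooling. Extraction used PBS with 0.5% NP-40 at 4°C, and soluble protein was the supernatant after 21,000xg for 90 min, measured by TMTpro 16plex LC-MS/MS with channel sums equalised. Thermal stability values, relative to control samples and from duplicates, are log2 fold changes.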

crizotinib = compound: C[C@@H](Oc1cc(-c2cnn(C3CCNCC3)c2)cnc1N)c1c(Cl)ccc(F)c1Cl [crizotinib]
In short: as §1

[2] = compound: C[C@@H]1COCCN1C2=NC(=NC(=C2)C3(CC3)S(=O)(=O)C)C4=C5C=CNC5=CC=C4
In short: as §1

[3] = compound: C[C@H](C1=CC=C(C=C1)C(=O)NC2=C3C=CNC3=NC=C2)N
In short: as §1

duvelisib = compound: C[C@H](Nc1ncnc2nc[nH]c12)c1cc2cccc(Cl)c2c(=O)n1-c1ccccc1 [duvelisib]
In short: as §1

gandotinib = compound: Cc1cc(Nc2cc(CN3CCOCC3)c3nc(C)c(Cc4ccc(Cl)cc4F)n3n2)n[nH]1 [gandotinib]
In short: as §1

tozasertib = compound: Cc1cc(Nc2cc(N3CCN(C)CC3)nc(Sc3ccc(NC(=O)C4CC4)cc3)n2)n[nH]1 [tozasertib]
In short: as §1

[4] = compound: Cc1cc(SCc2sc(-c3ccc(C(F)(F)F)cc3)nc2C)ccc1OCC(=O)O
In short: as §1

doramapimod = compound: Cc1ccc(-n2nc(C(C)(C)C)cc2NC(=O)Nc2ccc(OCCN3CCOCC3)c3ccccc23)cc1 [doramapimod]
In short: as §1

ispinesib = compound: Cc1ccc(C(=O)N(CCCN)[C@@H](c2nc3cc(Cl)ccc3c(=O)n2Cc2ccccc2)C(C)C)cc1 [ispinesib]
In short: as §1

bafetinib = compound: Cc1ccc(NC(=O)c2ccc(CN3CC[C@H](N(C)C)C3)c(C(F)(F)F)c2)cc1Nc1nccc(-c2cncnc2)n1 [bafetinib]
In short: as §1

[5] = compound: Cc1cccc(CC(=O)N2CCc3c2ccc(-c2cn(C)c4ncnc(N)c24)c3F)n1
In short: as §1

nilotinib = compound: Cc1cn(-c2cc(NC(=O)c3ccc(C)c(Nc4nccc(-c5cccnc5)n4)c3)cc(C(F)(F)F)c2)cn1 [nilotinib]
In short: as §1

[6] = compound: Cc1nc(Nc2n[nH]c3c2CN(C(=O)N[C@H](CN(C)C)c2ccccc2)C3(C)C)c2sccc2n1
In short: as §1

dasatinib = compound: Cc1nc(Nc2ncc(C(=O)Nc3c(C)cccc3Cl)s2)cc(N2CCN(CCO)CC2)n1 [dasatinib]
In short: as §1

[7] = compound: Cc1ncc(-c2ccnc(Nc3ccc(S(C)(=O)=O)cc3)n2)n1C(C)C
In short: as §1

[8] = compound: Cn1cc(-c2ccc3c(c2)CCN3C(=O)Cc2cccc(C(F)(F)F)c2)c2c(N)ncnc21
In short: as §1

[9] = compound: Cn1cc(-c2ccc3nnc(C(F)(F)c4ccc5ncccc5c4)n3n2)cn1
In short: as §1

tipifarnib = compound: Cn1cncc1[C@@](N)(c1ccc(Cl)cc1)c1ccc2c(c1)c(-c1cccc(Cl)c1)cc(=O)n2C [tipifarnib]
In short: as §1

mubritinib = compound: FC(F)(F)c1ccc(/C=C/c2nc(COc3ccc(CCCCn4ccnn4)cc3)co2)cc1 [mubritinib]
In short: as §1

UniProt Q9GZY8, sequence (Q9GZY8 whole entry, looked up): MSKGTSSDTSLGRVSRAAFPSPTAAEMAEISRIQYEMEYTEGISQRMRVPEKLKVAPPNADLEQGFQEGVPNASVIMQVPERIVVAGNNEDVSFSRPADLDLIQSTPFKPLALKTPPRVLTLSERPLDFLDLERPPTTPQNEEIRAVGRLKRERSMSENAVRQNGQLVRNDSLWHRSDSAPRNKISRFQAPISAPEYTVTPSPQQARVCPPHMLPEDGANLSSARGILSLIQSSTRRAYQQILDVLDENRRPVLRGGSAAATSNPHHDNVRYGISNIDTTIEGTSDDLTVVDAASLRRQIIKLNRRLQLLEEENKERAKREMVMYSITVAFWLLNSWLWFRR
UniProt Q8WWC4, sequence (Q8WWC4 whole entry, looked up): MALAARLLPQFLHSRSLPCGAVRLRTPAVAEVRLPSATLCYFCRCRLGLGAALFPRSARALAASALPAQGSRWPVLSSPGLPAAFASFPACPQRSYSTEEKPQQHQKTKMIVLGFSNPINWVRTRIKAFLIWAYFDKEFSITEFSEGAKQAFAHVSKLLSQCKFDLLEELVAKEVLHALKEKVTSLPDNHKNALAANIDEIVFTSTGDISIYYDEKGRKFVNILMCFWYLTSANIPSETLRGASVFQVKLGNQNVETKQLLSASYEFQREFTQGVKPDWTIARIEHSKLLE
UniProt Q9H0C8, sequence (Q9H0C8 whole entry, looked up): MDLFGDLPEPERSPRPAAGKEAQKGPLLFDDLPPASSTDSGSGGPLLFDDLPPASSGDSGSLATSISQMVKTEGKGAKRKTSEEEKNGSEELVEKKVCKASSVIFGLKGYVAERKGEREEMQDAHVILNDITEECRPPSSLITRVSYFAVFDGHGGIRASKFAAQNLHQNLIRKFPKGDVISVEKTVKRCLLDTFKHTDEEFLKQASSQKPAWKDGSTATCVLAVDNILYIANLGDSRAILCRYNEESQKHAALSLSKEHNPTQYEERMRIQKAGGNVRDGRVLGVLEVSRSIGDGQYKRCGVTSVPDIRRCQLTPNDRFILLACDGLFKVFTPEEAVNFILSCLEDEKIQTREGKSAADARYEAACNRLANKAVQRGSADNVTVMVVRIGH
UniProt Q8NC54, sequence (Q8NC54 whole entry, looked up): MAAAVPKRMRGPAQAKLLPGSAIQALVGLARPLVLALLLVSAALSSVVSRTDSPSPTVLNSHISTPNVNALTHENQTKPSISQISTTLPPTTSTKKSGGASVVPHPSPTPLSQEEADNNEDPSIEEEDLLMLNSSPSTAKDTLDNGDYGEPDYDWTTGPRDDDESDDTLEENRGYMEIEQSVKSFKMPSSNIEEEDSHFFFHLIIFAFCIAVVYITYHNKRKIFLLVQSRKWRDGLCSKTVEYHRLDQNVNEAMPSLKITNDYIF
UniProt P13473, sequence (P13473 whole entry, looked up): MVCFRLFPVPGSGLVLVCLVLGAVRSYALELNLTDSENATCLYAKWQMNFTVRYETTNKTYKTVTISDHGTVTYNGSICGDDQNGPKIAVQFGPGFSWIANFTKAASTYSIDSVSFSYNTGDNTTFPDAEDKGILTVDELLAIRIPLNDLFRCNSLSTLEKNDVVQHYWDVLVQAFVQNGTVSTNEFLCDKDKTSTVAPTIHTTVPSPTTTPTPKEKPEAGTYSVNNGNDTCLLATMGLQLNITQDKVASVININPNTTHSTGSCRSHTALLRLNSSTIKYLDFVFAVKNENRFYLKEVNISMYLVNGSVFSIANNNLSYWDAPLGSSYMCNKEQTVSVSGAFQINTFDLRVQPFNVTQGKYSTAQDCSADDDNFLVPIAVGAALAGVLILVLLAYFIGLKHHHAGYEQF
UniProt Q96A72, sequence (Q96A72 whole entry, looked up): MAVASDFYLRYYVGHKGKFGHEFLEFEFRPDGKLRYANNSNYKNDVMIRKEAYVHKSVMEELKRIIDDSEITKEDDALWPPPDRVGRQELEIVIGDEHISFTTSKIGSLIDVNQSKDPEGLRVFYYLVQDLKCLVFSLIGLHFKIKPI
UniProt Q8TBB5, sequence (Q8TBB5 whole entry, looked up): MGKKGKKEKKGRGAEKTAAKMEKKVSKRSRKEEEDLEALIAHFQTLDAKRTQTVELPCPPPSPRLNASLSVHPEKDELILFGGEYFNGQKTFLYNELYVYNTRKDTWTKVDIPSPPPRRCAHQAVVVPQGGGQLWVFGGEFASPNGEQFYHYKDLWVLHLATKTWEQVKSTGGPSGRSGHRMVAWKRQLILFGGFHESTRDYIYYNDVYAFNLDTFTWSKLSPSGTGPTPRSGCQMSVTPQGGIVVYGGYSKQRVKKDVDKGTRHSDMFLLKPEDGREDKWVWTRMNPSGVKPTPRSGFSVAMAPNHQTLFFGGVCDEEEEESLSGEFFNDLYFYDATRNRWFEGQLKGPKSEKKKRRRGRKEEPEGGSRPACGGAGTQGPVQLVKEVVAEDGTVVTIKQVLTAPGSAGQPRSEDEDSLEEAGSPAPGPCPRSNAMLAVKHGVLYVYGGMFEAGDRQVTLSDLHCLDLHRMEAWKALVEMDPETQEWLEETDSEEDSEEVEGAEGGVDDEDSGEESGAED
UniProt Q9H3F6, sequence (Q9H3F6 whole entry, looked up): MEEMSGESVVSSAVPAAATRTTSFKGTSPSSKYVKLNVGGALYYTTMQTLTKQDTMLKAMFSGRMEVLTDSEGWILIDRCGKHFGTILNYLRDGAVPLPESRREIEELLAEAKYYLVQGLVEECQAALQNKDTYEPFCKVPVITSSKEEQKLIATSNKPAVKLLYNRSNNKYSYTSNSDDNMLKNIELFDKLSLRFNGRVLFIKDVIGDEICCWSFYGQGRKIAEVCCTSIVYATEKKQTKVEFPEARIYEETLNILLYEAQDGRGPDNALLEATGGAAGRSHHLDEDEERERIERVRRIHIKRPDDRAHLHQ
UniProt Q9HCC0, sequence (Q9HCC0 whole entry, looked up): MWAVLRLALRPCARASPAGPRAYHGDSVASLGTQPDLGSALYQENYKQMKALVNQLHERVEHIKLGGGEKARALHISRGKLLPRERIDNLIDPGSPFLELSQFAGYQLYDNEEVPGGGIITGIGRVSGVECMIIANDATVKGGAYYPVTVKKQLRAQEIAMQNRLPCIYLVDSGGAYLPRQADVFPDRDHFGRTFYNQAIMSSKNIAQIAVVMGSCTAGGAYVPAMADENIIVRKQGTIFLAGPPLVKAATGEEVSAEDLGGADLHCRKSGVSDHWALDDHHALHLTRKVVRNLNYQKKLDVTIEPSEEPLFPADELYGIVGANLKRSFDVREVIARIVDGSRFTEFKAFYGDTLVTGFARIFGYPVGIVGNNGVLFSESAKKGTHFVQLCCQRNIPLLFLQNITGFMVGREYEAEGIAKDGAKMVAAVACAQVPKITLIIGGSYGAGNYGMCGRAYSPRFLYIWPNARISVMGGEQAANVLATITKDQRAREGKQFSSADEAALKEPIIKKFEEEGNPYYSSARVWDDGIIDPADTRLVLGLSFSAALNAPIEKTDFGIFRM
UniProt Q92615, sequence (Q92615 whole entry, looked up): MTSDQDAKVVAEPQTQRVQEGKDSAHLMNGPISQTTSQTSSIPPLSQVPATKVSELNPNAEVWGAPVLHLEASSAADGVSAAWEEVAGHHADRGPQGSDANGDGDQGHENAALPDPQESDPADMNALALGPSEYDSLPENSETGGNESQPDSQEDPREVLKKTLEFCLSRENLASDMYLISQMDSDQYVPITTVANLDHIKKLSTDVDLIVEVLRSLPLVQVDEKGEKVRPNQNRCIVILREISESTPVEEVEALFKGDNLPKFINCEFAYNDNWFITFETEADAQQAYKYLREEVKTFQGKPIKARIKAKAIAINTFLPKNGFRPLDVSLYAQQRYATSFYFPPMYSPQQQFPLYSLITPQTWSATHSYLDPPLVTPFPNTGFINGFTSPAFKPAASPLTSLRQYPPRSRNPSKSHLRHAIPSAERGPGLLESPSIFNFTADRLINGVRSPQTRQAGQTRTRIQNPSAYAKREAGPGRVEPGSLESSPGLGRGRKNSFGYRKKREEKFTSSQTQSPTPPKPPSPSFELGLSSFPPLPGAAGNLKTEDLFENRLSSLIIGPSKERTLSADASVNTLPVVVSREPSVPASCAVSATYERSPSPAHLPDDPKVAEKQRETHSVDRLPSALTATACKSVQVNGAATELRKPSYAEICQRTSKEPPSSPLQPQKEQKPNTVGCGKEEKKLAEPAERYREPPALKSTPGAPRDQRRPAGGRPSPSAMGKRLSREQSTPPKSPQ
UniProt Q9Y2U8, sequence (Q9Y2U8 whole entry, looked up): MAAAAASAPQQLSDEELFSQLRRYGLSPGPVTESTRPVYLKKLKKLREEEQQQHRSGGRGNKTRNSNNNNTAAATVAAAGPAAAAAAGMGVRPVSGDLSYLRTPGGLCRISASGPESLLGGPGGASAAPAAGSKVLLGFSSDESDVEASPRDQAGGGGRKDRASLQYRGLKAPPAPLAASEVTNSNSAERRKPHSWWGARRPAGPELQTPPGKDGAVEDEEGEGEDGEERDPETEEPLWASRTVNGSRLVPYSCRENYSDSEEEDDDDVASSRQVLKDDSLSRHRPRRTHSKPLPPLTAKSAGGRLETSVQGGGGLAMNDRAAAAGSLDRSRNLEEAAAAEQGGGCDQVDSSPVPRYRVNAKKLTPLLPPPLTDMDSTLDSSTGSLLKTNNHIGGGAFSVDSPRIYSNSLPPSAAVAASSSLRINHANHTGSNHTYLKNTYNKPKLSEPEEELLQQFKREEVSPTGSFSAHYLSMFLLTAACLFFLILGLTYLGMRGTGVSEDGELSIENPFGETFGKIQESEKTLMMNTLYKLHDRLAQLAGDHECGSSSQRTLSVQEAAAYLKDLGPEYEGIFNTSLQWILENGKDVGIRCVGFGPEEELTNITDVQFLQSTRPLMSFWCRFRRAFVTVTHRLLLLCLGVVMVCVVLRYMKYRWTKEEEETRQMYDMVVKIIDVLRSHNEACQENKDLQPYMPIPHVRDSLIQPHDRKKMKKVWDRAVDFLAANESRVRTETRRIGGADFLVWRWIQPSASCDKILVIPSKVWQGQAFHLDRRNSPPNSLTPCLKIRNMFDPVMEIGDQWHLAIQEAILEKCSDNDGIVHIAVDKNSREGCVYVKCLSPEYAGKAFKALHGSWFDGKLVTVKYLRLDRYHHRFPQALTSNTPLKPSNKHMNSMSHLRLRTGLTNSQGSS

Target | log2 fold change [1] | log2 fold change (crizotinib) | log2 fold change [2] | log2 fold change [3] | log2 fold change (duvelisib) | log2 fold change (gandotinib) | log2 fold change (tozasertib) | log2 fold change [4] | log2 fold change (doramapimod) | log2 fold change (ispinesib) | log2 fold change (bafetinib) | log2 fold change [5] | log2 fold change (nilotinib) | log2 fold change [6] | log2 fold change (dasatinib) | log2 fold change [7] | log2 fold change [8] | log2 fold change [9] | log2 fold change (tipifarnib) | log2 fold change (mubritinib)
MICU1 isoform 3 (UniProt Q9BPX6) | -0.024 | -0.207 | -0.101 | 0.023 | -0.04 | -0.128 | -0.102 | 0.021 | -0.011 | -0.458 (active) | -0.098 | 0.106 | -0.037 | -0.012 | -0.065 | -0.022 | -0.012 | -0.055 | -0.019 | -0.064
LARP4B (UniProt Q92615) | -0.066 | -0.1 | -0.121 | 0.104 | -0.029 | -0.029 | 0.037 | 0.065 | 0.048 | -0.132 | 0.022 | -0.025 | -0.055 | -0.192 | -0.072 | -0.092 | -0.052 | -0.031 | -0.008 | -0.038
ILKAP (UniProt Q9H0C8) | 0.008 | 0.064 | 0.174 | -0.054 | 0.041 | -0.061 | 0 | 0.085 | -0.055 | 0.05 | 0.028 | 0.079 | 0.052 | -0.117 | -0.208 | 0.02 | 0.036 | 0.045 | -0.093 | 0.137
MFF (UniProt Q9GZY8) | -0.03 | -0.051 | -0.052 | -0.023 | 0.005 | -0.036 | -0.053 | -0.085 | -0.018 | -0.088 | -0.065 | -0.049 | -0.057 | -0.073 | 0.014 | -0.017 | -0.011 | -0.05 | 0.073 | 0.035
LAMP2 (UniProt P13473) | 0.055 | 0.043 | 0.006 | -0.051 | 0.072 | -0.104 | 0.015 | -0.062 | -0.039 | -0.001 | -0.124 | -0.051 | 0.002 | -0.014 | 0.017 | 0.014 | 0.048 | 0.035 | 0.14 | 0.017
KLHDC4 (UniProt Q8TBB5) | 0.093 | 0.157 | -0.07 | 0.111 | -0.091 | 0.041 | 0.025 | 0.039 | 0.069 | 0 | 0.012 | -0.018 | 0 | -0.067 | 0.107 | 0.156 | -0.175 | -0.23 | 0.106 | -0.333
LSR (UniProt Q86X29) | 0.08 | 0.043 | 0.009 | -0.025 | 0.061 | -0.012 | -0.044 | -0.031 | 0.04 | 0.027 | 0.068 | -0.057 | 0.024 | -0.254 (active) | 0.003 | 0.009 | 0.072 | 0.018 | 0.011 | 0.01
MAGOHB (UniProt Q96A72) | 0.005 | 0.324 (active) | 0.013 | -0.131 | 0.039 | 0.084 | 0.141 | 0.05 | -0.016 | 0.076 | -0.015 | -0.007 | -0.019 | -0.042 | 0.007 | 0.138 | -0.017 | 0.024 | 0 | 0.04
LEMD3 (UniProt Q9Y2U8) | 0.072 | -0.12 | -0.084 | -0.016 | -0.003 | 0.006 | -0.015 | 0.114 | -0.002 | -0.095 | -0.171 | -0.114 | -0.127 | -0.026 | -0.106 | 0.037 | 0.163 | 0.049 | -0.008 | 0.001
MCCC2 (UniProt Q9HCC0) | -0.004 | 0.028 | 0.027 | -0.053 | 0.054 | 0.051 | -0.011 | -0.022 | 0 | 0.047 | -0.047 | -0.062 | 0.035 | -0.012 | 0.058 | -0.047 | 0.04 | 0.028 | -0.005 | -0.015
IGFBP2 (UniProt P18065) | -0.205 | -0.297 | -0.051 | -0.189 | 0.173 | -0.475 | -0.083 | 0.026 | -0.305 | -0.482 | -0.512 | 0.026 | -0.034 | 0.142 | -0.1 | 0.17 | 0.17 | -0.095 | -0.1 | -0.135
MFGE8 (UniProt Q08431) | 0.063 | 0.04 | -0.129 | 0.087 | -0.052 | -0.015 | 0.085 | 0.057 | 0.046 | -0.122 | 0.024 | 0.002 | 0.168 | 0.008 | 0.049 | -0.039 | -0.057 | -0.029 | 0.033 | -0.096
KCTD10 (UniProt Q9H3F6) | -0.035 | 0.097 | -0.027 | -0.13 | 0.05 | 0.042 | 0.035 | -0.01 | -0.042 | 0.108 | -0.059 | -0.036 | 0.002 | -0.088 | 0.056 | 0.074 | 0.012 | 0.153 | 0.058 | -0.009
LIMD1 (UniProt Q9UGP4) | -0.03 | 0.005 | -0.007 | -0.071 | -0.032 | 0.011 | 0.039 | 0.042 | -0.01 | 0.008 | -0.143 | 0.017 | 0.023 | -0.085 | 0.001 | -0.008 | 0.021 | -0.015 | -0.071 | 0.012
KCT2 (UniProt Q8NC54) | 0 | -0.186 | 0.074 | -0.04 | 0.064 | 0.038 | 0.033 | 0.054 | 0.091 | -0.118 | -0.114 | 0.045 | -0.01 | -0.023 | 0.045 | 0.021 | 0.01 | 0.073 | 0.125 | 0.052
MAIP1 (UniProt Q8WWC4) | 0.071 | -0.114 | 0.062 | -0.072 | 0.025 | -0.025 | 0.027 | -0.005 | -0.008 | -0.21 | -0.147 | 0.005 | 0.027 | 0.007 | -0.021 | -0.004 | 0.031 | 0.028 | -0.047 | -0.006
